The source of these data is PubChem BioAssay AID431 (Sanford-Burnham Center for Chemical Genomics, 2006).

Screen size: about 63,000 compounds; about 1,100 (1.7%) were called active.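 Rule for the calls: active = compounds whose percent cytotoxicity in the single-dose primary screen, scaled between solvent and toxic-drug controls, exceeds 50; inactive = the rest.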 This excerpt belongs to a sample that is enriched for actives. Measured potencies and affinities stand elsewhere.

The assay can be described thus: cytotoxicity in KRAS-transformed pancreatic duct cells, primary screen, cell-based, fluorescence, HTS (AID 431).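 Note: 0% = DMSO solvent wells and 100% = doxorubicin-treated wells.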 The following applies: HPDE-C7K KRASV12 cells, Alamar Blue viability, 48 h; at 10 µM; active compounds read high. (The colour change of resazurin is a common sign of viable cells or microbes.)
`CCC(Sc1nc(=O)cc(N)n1CCc1ccccc1)C(=O)Nc1cc(C)on1` (stereo unspecified): the cytotoxicity is -10.3% (inactive). `COc1ccc(S(=O)(=O)C(C#N)c2nc3ccccc3nc2N2CCCC(C)C2)cc1` (stereo unspecified): the cytotoxicity was 60.2% (active).

As to `Cc1ccc(NC(=O)CSC2=C(C#N)C(c3ccco3)C3=C(CCCC3=O)N2)cc1` (stereo unspecified), the cytotoxicity is 2.1% (inactive). For the molecule `COc1cc(S(=O)(=O)NCC2CCCO2)c(OC)cc1Cl` (stereo unspecified), the cytotoxicity is -5.9% (inactive). On to `CCOC(=O)C1CCN(c2ncnc3c2oc2ccc(Cl)cc23)CC1`, for which the cytotoxicity is 6.4% (inactive). Regarding `COc1ccc(-c2cc(C(F)(F)F)n3nc(C(=O)Nc4cc(C)on4)cc3n2)cc1OC`, the cytotoxicity was 8.1% (inactive). With `Cc1ccc(OCCn2c(C)c(/C=N/n3cnnc3)c3ccccc32)cc1`, the cytotoxicity is 41.7% (inactive).

Consider `CC1CC(C)CN(c2nc3c(c(=O)[nH]c(=O)n3C)n2CCSc2nc3ccccc3o2)C1` (stereo unspecified), for which the cytotoxicity is 2.4% (inactive).

Consider `COc1ccc(C2CC(c3c(O)cc(C)oc3=O)=NCCS2)c(OC)c1` (stereo unspecified), for which the cytotoxicity is 69.2% (active). For `O=S(=O)(Nc1ccc2c(c1)OCCO2)c1cccc2cccnc12`, the cytotoxicity was 4.7% (inactive). As for `COc1cccc(C2/C(=C(\O)c3c(C)nc4c(C)cccn34)C(=O)C(=O)N2CCCN(C)C)c1OC` (stereo unspecified), the figure is -1.4% (inactive); as for `COc1cccc(-c2cnc(NCc3cc(Cl)ccc3O)n2C)c1`, -7.2% (inactive); as for `Cc1cccc(-c2noc(CCc3ccccc3)n2)c1`, 4.2% (inactive). As for `CCOC(=O)c1c(N)n[nH]c1-c1ccc(OC)cc1`, the cytotoxicity is 6.6% (inactive). The result for `COc1ccc(-c2nnc(SCC(=O)N3CCCCC3)o2)cc1OC` reads -0.7% (inactive); that for `COc1ccccc1N1CCN(C(=O)CCCCn2c(=O)[nH]c3ccsc3c2=O)CC1`, 1.8% (inactive). Regarding `OC(CN1CCN(c2ccccn2)CC1)Cn1c2ccccc2c2ccccc21` (stereo unspecified), the cytotoxicity is 53.3% (active).

For `CCN(CC)S(=O)(=O)c1ccc(N2CCCC2)c(C(=O)OCC(=O)/C(C#N)=C(\C)N)c1`, the cytotoxicity was 10.5% (inactive).

Consider `C=C(C)Cn1c(Sc2nc3ccccc3[nH]2)nc2c1c(=O)[nH]c(=O)n2C`, for which the cytotoxicity was 21.2% (inactive). The result for `CCCCNC(=O)C1CCCN1C(=O)Nc1cccc(OC)c1` (stereo unspecified) reads -7.7% (inactive). As for `CCCC(=O)CN1C(=O)C2(OCCO2)c2ccccc21`, the cytotoxicity was -6.1% (inactive). For the molecule `COc1cccc(C(=O)CSc2nnc(CNc3nc(-c4ccccc4)cs3)n2C)c1`, the cytotoxicity was -0.3% (inactive). The result for `CCN(CC(=O)Nc1ccc2c(c1)OCCO2)C(=O)C1CCCCC1` reads -7.3% (inactive); that for `Cc1oc(-c2cccc(Cl)c2)nc1CN1CCC(C(=O)NCC2CCCO2)CC1` (stereo unspecified), 21.4% (inactive).

As to `O=C1c2ccccc2C(=O)N1CCCc1nc2ccccc2c(=O)n1CCCn1ccnc1`, the cytotoxicity was -31.5% (inactive). Regarding `CCn1c(SCC(=O)Nc2ccccc2OC)nnc1-c1cnccn1`, the cytotoxicity is -28% (inactive). The result for `CC(=O)Oc1c(S(=O)(=O)c2ccc(C)cc2)c(C)nn1-c1ccccc1` reads -4.8% (inactive). Consider `CN(C)c1ccc(C2C=C(c3ccc(Cl)cc3OC(F)F)Nc3ncnn32)cc1` (stereo unspecified), for which the cytotoxicity was 50.9% (active). As for `Cc1nc(N)sc1-c1csc(Nc2ccccc2)n1`, the cytotoxicity was 49% (inactive). In the case of `O=C1[C@@H]2Cc3ccccc3CN2C(=O)N1c1cccc(F)c1`, the cytotoxicity is -8.3% (inactive). Take `Cc1cc2c(c(=O)n1CCN(C)C)C(c1ccncc1)C(C#N)=C(N)O2` (stereo unspecified): the cytotoxicity is 20.9% (inactive). The result for `COc1ccc(-n2nnc3c(SCc4ccccc4)ncnc32)cc1` reads 2.7% (inactive); that for `Cc1ccc(Cl)cc1N1CCN(S(=O)(=O)c2cccc(S(=O)(=O)N3CCCC3)c2)CC1`, 0.2% (inactive); that for `O=CNC1CCCc2c1[nH]c1ccc(Cl)cc21` (stereo unspecified), 12.8% (inactive). Consider `COc1ccc(C(=O)Nc2nc3ccccc3[nH]2)cc1OC`, for which the cytotoxicity is -8% (inactive).

Turning to `COc1ccccc1Cn1c2nc3ccccc3nc2c2c(=O)n(CC(C)C)cnc21`, the cytotoxicity was 5% (inactive). On to `CC(C)[C@H](NC(=O)OC(C)(C)C)c1nnc(S(=O)(=O)Cc2c(F)cccc2Cl)o1`, for which the cytotoxicity was -5.9% (inactive). The result for `COc1ccc2nc(SCC(N)=O)[nH]c2c1` reads -17.7% (inactive); that for `CCc1ccc2oc(-c3cc(N)ccc3O)nc2c1`, 7.1% (inactive); that for `O=C1CC(N2CCN(c3ccc(F)cc3)CC2)C(=O)N1Cc1cccs1` (stereo unspecified), -7.6% (inactive). As for `COc1cccc(-c2nnc(NC(=O)c3ccc(S(=O)(=O)N(CC(C)C)CC(C)C)cc3)o2)c1`, the figure is 55.5% (active); as for `CCOC(=O)CS(=O)(=O)c1ccc2ccccc2c1`, -6.4% (inactive).

As to `COc1ccc(-c2nc(-c3cccs3)c(-c3cccs3)[nH]2)cc1O`, the cytotoxicity was 76.5% (active).

`O=C(Nc1ccc2nc(-c3ccco3)c(-c3ccco3)nc2c1)N1CCCCCC1`: the cytotoxicity is 38.8% (inactive). As for `Cc1nc(NC(=O)CSc2ccccc2N)sc1C`, the figure is 3% (inactive); as for `Cc1nn(Cc2ccc(Cl)cc2Cl)c(C)c1NC(=O)c1nc2n(n1)C(C(F)F)CC(C)N2` (stereo unspecified), 9.5% (inactive). As for `CCc1nc(Nc2ccncc2)c2oc3ccccc3c2n1`, the figure is 64.2% (active); as for `Oc1ccc2ccccc2c1/C=N/n1cnnc1`, 18.6% (inactive). As for `COC(=O)c1ccc(Oc2cc(C)nc(SC)n2)cc1`, the cytotoxicity is 53.4% (active). As for `COc1cc2c(=O)n(Cc3ccccc3)c(=O)n(CC(=O)NCc3ccco3)c2cc1OC`, the figure is 5.4% (inactive); as for `COc1cccc(C2=NOC(C(=O)NC(C)(C)C)C2)c1` (stereo unspecified), 0.2% (inactive).

Consider `COc1cccc(C2=Nn3c(nnc3-c3ccccc3O)SC2)c1`, for which the cytotoxicity is -11.6% (inactive). With `Cc1cccc(S(=O)(=O)c2c(N)n(/N=C/c3ccco3)c3nc4ccccc4nc23)c1`, the cytotoxicity is 17.6% (inactive). Take `COc1cccc(C(=O)Nc2nnc(-c3ccc(F)cc3)o2)c1`: the cytotoxicity was 10.3% (inactive).

For the molecule `CCOC(=O)c1nn(-c2ccccc2)c(=O)c(C#N)c1C`, the cytotoxicity was 0.8% (inactive). Regarding `CCN(CC)S(=O)(=O)c1ccc2oc(C(=O)N3CCCCCC3)c(C)c2c1`, the cytotoxicity is 7.8% (inactive).

Take `N#Cc1nc(-c2cccs2)oc1NCc1ccccc1`: the cytotoxicity was 3.2% (inactive). With `O=C(Nc1ccc2nc[nH]c2c1)c1ccco1`, the cytotoxicity is 16.9% (inactive). The result for `CCOC(=O)c1sc(NC(=O)c2ccc(CC)s2)nc1C` reads 4.6% (inactive); that for `CN(C)c1ccc(C(=O)Nc2nnc(-c3ccc(Cl)cc3)o2)cc1`, 17.7% (inactive); that for `Cn1c(SCc2nc3ccccc3[nH]2)nnc1-c1cccs1`, -13.1% (inactive).
